PubChem BioAssay (Tox21)
Several values for one entry are separate records, joined by “and”; a condition that tells them apart may be missing. Identical values can stand only once. Records with an inconclusive call do not appear. Where a call stands in place of a potency, no number is given. Some structures have more than one record in an assay (separate samples or runs), and their calls can disagree. Activity calls are given as the source filed them. Unless noted, the call rests on the fitted dose curve; in most records, active means well fitted curve in the direction sought with a large enough effect in the repeat runs; inconclusive means weak or mixed curves; inactive means no such curve, though single readings can be large; an effect the other way counts as inactive or inconclusive.

Tests used:
[1] = target: Peroxisome proliferator-activated receptor delta (Homo sapiens) (UniProt Q03181); experiment: qHTS assay to identify small molecule agonists of the peroxisome proliferator-activated receptor delta (PPARd) signaling pathway (AID 743212; calls by dose curve)
Method in brief: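 Tox21 library screened in GeneBLAzer PPARd UAS-bla HEK293H cells. After compound treatment at 37 C, a FRET-based beta-lactamase substrate was applied for 2 h and fluorescence recorded.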

[2] = qHTS assay to identify small molecule antagonists of the peroxisome proliferator-activated receptor delta (PPARd) signaling pathway - cell viability counter screen (AID 743213); further: nearly all actives have a fitted effect of over 50% in size; further: potency means the concentration at half of the fitted maximal effect
Method in brief: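 PPARd-bla HEK293H cells were treated with compounds plus agonist L165041 (300 nM final) for 17 h at 37 C. Viability was then read in the same wells by CellTiter-Glo luminescence after 30 min at room temperature.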

[3] = target: Peroxisome proliferator-activated receptor delta (Homo sapiens) (UniProt Q03181); experiment: qHTS assay to identify small molecule antagonists of the peroxisome proliferator-activated receptor delta (PPARd) signaling pathway (AID 743215; active means well fitted inhibition curve with a large enough effect in the signal ratio in the repeat runs, not every such curve was filed as active; the % refers to the signal ratio;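 further: cells stimulated with agonist L165041 at 300 nM final during compound exposure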; further: potency means the concentration at half of the fitted maximal effect)
Method in brief: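 HEK293H GeneBLAzer PPARd UAS-bla reporter cells; cpd + L165041 300 nM final, 17 h 37 C; LiveBLAzer B/G FRET substrate 2 h RT; fluorescence intensity read-out. Antagonist mode.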

[4] = qHTS assay to identify small molecule agonists of the farnesoid-X-receptor (FXR) signaling pathway - cell viability counter screen (AID 743218); further: nearly all actives have a fitted effect of over 45% in size; further: potency means the concentration at half of the fitted maximal effect
Method in brief: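 Luminescence from CellTiter-Glo, read after 30 min at RT, reports viability of GeneBLAzer FXR-UAS-bla HEK 293T cells treated 16 h with compounds in the wells used for the beta-lactamase reporter.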

[5] = target: Bile acid receptor (Homo sapiens) (UniProt Q96RI1); experiment: qHTS assay to identify small molecule agonists of the farnesoid-X-receptor (FXR) signaling pathway (AID 743220; active means well fitted activation curve with a large enough effect in the signal ratio in the repeat runs, not every such curve was filed as active; the % refers to the signal ratio)
Method in brief: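 FXR-UAS-bla HEK 293T cells carrying a UAS-driven beta-lactamase reporter were plated for 5 h at 37C/5% CO2, then exposed to DMSO-dissolved Tox21 10K compounds for 16 h at 37C. A LiveBLAzer B/G FRET substrate was loaded for 2 h at room temperature before fluorescence reading.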

[6] = qHTS assay to identify small molecule antagonists of the farnesoid-X-receptor (FXR) signaling pathway - cell viability counter screen (AID 743221; active means well fitted cell-killing curve with a large enough effect in the repeat runs, not every such curve was filed as active; further: nearly all actives have a fitted effect of over 50% in size)
Method in brief: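 HEK 293T FXR-bla cells, 5 h pre-incubation; compound + CDCA 50 uM final, 16 h, 37 C; beta-lactamase FRET read first, then CellTiter-Glo luminescence, 30 min RT.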

[7] = target: Vitamin D3 receptor (Homo sapiens) (UniProt P11473); experiment: qHTS assay to identify small molecule agonists of the vitamin D receptor (VDR) signaling pathway (AID 743222; calls by dose curve)
Method in brief: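 Beta-lactamase reporter readout (LiveBLAzer B/G FRET, 2 h RT) in VDR-bla cells after 16 h compound treatment at 37C, 5% CO2; cells pre-incubated 4 h before pin transfer of DMSO solutions.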

[8] = qHTS assay to identify small molecule agonists of the vitamin D receptor (VDR) signaling pathway - cell viability counter screen (AID 743224); further: nearly all actives have a fitted effect of over 50% in size; further: potency means the concentration at half of the fitted maximal effect
Method in brief: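 Cytotoxicity counter screen: VDR-bla cells, 16 h compound exposure at 37C, 5% CO2; CellTiter-Glo luminescence, 30 min RT, same wells as bla read.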

[9] = qHTS assay to identify small molecule antagonists of the vitamin D receptor (VDR) signaling pathway - cell viability counter screen (AID 743225); further: nearly all actives have a fitted effect of over 50% in size; further: potency means the concentration at half of the fitted maximal effect
Method in brief: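 Viability counter screen run in the same wells as the beta-lactamase reporter assay: HEK 293T VDR-UAS-bla cells, 16 h compound exposure at 37C with 3 nM (final) 1-alpha,25-dihydroxyvitamin D3. CellTiter-Glo luminescence, 30 min, room temperature.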

[10] = target: Vitamin D3 receptor (Homo sapiens) (UniProt P11473); experiment: qHTS assay to identify small molecule antagonists of the vitamin D receptor (VDR) signaling pathway (AID 743223; active means well fitted inhibition curve with a large enough effect in the signal ratio in the repeat runs, not every such curve was filed as active; the % refers to the signal ratio)
Method in brief: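 Beta-lactamase reporter read-out: FRET substrate fluorescence after 2 h at room temperature, following 16 h exposure of VDR-bla cells to test compound plus 3 nM (final) 1alpha,25-dihydroxyvitamin D3 agonist at 37C.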

Sequence of Bile acid receptor (Homo sapiens) (Q96RI1 whole entry, looked up): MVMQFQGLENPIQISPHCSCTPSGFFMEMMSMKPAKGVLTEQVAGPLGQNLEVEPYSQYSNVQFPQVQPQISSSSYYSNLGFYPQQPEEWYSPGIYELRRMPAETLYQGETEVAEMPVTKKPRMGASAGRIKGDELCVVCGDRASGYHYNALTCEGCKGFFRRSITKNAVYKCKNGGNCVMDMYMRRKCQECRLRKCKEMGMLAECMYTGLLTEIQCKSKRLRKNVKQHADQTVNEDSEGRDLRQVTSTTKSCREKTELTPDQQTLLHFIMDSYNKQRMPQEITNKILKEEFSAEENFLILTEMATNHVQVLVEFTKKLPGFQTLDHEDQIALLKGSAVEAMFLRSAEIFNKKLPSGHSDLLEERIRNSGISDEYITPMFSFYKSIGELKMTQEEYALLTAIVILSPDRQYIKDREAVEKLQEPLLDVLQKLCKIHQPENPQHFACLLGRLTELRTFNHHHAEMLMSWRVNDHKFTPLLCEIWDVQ
Sequence of Vitamin D3 receptor (Homo sapiens) (P11473 whole entry, looked up): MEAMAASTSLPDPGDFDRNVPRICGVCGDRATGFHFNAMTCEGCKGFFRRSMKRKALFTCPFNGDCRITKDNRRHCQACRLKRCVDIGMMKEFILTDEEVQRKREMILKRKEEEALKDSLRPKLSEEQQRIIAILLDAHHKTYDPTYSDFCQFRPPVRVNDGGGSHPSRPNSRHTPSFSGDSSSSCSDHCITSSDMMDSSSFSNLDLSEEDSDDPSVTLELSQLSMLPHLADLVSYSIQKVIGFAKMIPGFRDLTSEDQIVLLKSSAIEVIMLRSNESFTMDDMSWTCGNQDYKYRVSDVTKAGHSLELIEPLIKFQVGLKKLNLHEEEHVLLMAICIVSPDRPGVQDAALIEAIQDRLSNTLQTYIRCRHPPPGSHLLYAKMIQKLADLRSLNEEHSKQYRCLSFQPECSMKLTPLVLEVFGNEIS
Sequence of Peroxisome proliferator-activated receptor delta (Homo sapiens) (Q03181 whole entry, looked up): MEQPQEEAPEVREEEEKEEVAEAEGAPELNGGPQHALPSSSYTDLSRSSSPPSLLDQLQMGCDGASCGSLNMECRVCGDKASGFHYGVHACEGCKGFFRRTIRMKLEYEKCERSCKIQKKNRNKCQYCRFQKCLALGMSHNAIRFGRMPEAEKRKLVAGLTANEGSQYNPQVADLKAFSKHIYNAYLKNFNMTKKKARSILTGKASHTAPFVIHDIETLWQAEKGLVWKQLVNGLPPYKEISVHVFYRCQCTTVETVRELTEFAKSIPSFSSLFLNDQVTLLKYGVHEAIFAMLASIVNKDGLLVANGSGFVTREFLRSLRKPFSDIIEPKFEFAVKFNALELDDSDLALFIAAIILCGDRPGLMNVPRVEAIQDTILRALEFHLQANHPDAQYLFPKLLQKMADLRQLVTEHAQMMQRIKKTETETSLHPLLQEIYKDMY

Structure (SMILES)	Potency [1]	Potency [2]	Potency [3]	Potency [4]	outcome [5]	Potency [6]	Potency [7]	Potency [8]	Potency [9]	Potency [10]
CCC(C)(C)C(=O)OC1=C(c2ccc(Cl)cc2Cl)C(=O)OC12CCCCC2	inactive	inactive	inactive	inactive	inactive	inactive	inactive	inactive	inactive	–
CC(C)CCCCCOC(=O)c1ccccc1C(=O)OCCCCCC(C)C	inactive	inactive	inactive	inactive	inactive	inactive	inactive	inactive	inactive	inactive
CC(Cc1ccc(C(C)(C)C)cc1)CN1C[C@@H](C)O[C@@H](C)C1 (some centres undefined)	inactive	inactive	inactive	–	–	inactive	–	–	–	–
NNC(=O)c1ccccc1	inactive	inactive	inactive	inactive	–	inactive	–	–	inactive	–
CC(C)(C)OO	inactive	inactive	inactive	inactive	–	inactive	inactive	inactive	inactive	–
Clc1ccc(C(Cl)(Cl)Cl)c(Cl)c1	inactive	inactive	inactive	inactive	–	inactive	inactive	inactive	inactive	inactive
CN(C)c1ccc(N=Nc2ccccc2)cc1	inactive	inactive	inactive	inactive	–	inactive	–	inactive	inactive	inactive
Cc1ccc(OP(=O)(Oc2ccccc2)Oc2ccccc2)cc1	inactive	inactive	inactive	inactive	inactive	inactive	inactive	inactive	inactive	inactive
Clc1ccc(C(c2ccc(Cl)cc2)C(Cl)(Cl)Cl)cc1	inactive	inactive	inactive	inactive	–	inactive	inactive	55.3 µM (active) and 43.6 µM (active) and inactive	inactive	inactive
N#CCCSCCC#N	inactive	inactive	inactive	inactive	–	inactive	–	inactive	inactive	–
CCCN(CCC)CCc1c[nH]c2ccccc12	inactive	inactive	inactive	inactive	–	inactive	inactive	inactive	–	inactive
CCCCCCCCCBr	inactive	inactive	inactive	inactive	–	inactive	inactive	inactive	inactive	inactive
CN(C)CCc1c[nH]c2cccc(O)c12	inactive	inactive	inactive	inactive	–	–	inactive	–	inactive	inactive
ClCc1ccc(Cl)cc1Cl	inactive	inactive	inactive	inactive	–	inactive	inactive	inactive	inactive	inactive
Oc1ccc(C2(c3ccc(O)cc3)CCCCC2)cc1	inactive	46.4 µM (active)	46.4 µM (active)	23.2 µM (active)	–	–	–	46.4 µM (active)	36.8 µM (active)	–
ClC1=C(Cl)C2(Cl)C3C(Cl)C=CC3C1(Cl)C2(Cl)Cl (centres undefined)	inactive	inactive	inactive	–	–	inactive	–	43.6 µM (active)	inactive	–
N#CCCC(Br)(C#N)CBr (centres undefined)	inactive	–	–	–	inactive	inactive	–	43.6 µM (active)	–	–
CC(C)(C)C(O)/C(=C\c1ccc(Cl)cc1Cl)n1cncn1 (centres undefined)	inactive	–	–	–	inactive	–	–	59.3 µM (active)	52.8 µM (active)	–
Cc1cc(C(C)(C)c2cc(C)c(O)c(C)c2)cc(C)c1O	inactive	42.2 µM (active)	–	47.4 µM (active)	inactive	–	–	–	–	–
O=[N+]([O-])c1ccc(Oc2ccc(C(F)(F)F)cc2[N+](=O)[O-])cc1	inactive	inactive	–	–	inactive	inactive	inactive	inactive	inactive	–
CCc1nn(C)c(C(=O)NCc2ccc(C(C)(C)C)cc2)c1Cl	inactive	43.6 µM (active)	–	49 µM (active)	inactive	–	inactive	27.5 µM (active)	–	–
Fc1ccc(Oc2ccnc3cc(Cl)cc(Cl)c23)cc1	inactive	inactive	–	–	inactive	inactive	–	49 µM (active)	inactive	–
CCCN(CC)CC1COC2(CCC(C(C)(C)C)CC2)O1 (centres undefined)	inactive	inactive	–	inactive	–	inactive	inactive	inactive	–	inactive
CN(C)C1CSSSC1	inactive	inactive	–	–	–	inactive	inactive	inactive	inactive	–
